# Shown are actives, neighbours in structure and some others; about 18% of the full set was active somewhere.
# Gal4-VP16 FLuc: VP16 counterscreen qHTS for inhibitors of ROR gamma transcriptional activity | 3.5% of 310,000 active | Potency, µM (series often up to 53.6 µM), inactives show top-dose activity, negative = inhibition, usual class: inhibitors | Drosophila S2 Gal4-VP16 UAS-luciferase, luminescence, 20 h | AID 2546, 2010;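 further: Gal4-VP16 expression switched on by copper sulfate through the metallothionein promoter; potency means the concentration at half of the fitted maximal effect; nearly all actives have a fitted effect of over 50% in size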
# RORg inh: qHTS for inhibitors of ROR gamma transcriptional activity; Nuclear receptor ROR-gamma (Mus musculus), P51450; Drosophila S2 Gal4-RORgamma UAS-luciferase reporter, 20 h; Potency, µM (series often up to 53.6 µM), for the others: top-dose activity change, negative = inhibition, actives largely listed as inhibitors; 5.4% of 310,000 active; AID 2551, 2010; further: potency means the concentration at half of the fitted maximal effect; nearly all actives have a fitted effect of over 60% in size
# Target sequence (P51450 whole entry, looked up, the tested form may be a part): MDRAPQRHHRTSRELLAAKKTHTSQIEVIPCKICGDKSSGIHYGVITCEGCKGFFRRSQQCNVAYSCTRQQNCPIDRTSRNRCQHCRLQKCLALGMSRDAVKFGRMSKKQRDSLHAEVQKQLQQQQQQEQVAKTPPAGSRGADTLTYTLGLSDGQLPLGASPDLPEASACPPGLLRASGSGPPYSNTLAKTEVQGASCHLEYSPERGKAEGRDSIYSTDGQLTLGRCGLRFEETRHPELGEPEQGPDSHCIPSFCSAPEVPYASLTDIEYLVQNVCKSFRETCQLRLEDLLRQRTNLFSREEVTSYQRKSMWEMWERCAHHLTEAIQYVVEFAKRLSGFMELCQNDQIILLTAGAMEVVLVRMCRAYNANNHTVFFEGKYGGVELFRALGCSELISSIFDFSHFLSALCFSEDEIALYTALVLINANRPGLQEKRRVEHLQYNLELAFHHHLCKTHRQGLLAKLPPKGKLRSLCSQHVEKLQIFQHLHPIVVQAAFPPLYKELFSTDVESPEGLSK
#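 Using a luciferase readout, inhibitors were identified by reduced reporter activity in Drosophila cells coexpressing a copper-inducible Gal4–ROR gamma fusion and UAS-driven Photinus luciferase, incubated 20 hr after 700 uM copper sulfate.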
# DT40 TDP1 no CPT: qHTS for Inhibitors of human tyrosyl-DNA phosphodiesterase 1 (TDP1): qHTS in cells in absence of CPT | 15% of 420,000 active | DT40 Tdp1-/- hTDP1 cells, no CPT, ATP luminescence, 48 h | Potency, µM (top dose mostly 46.2 µM), for inactives: at the highest dose activity change, negative = growth inhibition, usual class: inhibitors | AID 686978, 2013; further: potency means the concentration at half of the fitted maximal effect; nearly all actives have a fitted effect of over 55% in size
#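 A cellular qHTS used chicken DT40 cells lacking endogenous Tdp1 but carrying stably transfected human TDP1. Compounds were applied without camptothecin, and cell growth kinetics were judged by ATP-dependent luminescence after ≥48 hr.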
# IL1B secr inh: qHTS for Inhibitors of Inflammasome Signaling: IL-1-beta AlphaLISA Primary Screen; activity change, % at 57.5 µM; 4.7% of 360,000 active; THP-1 LPS/ATP IL-1B secretion, AlphaLISA, 16 h; hits give low values; in the data active means activity change below about -50%; inconclusive means mostly about -30% to -49%
#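 Secreted IL-1B measured by AlphaLISA bead assay after 16 h compound exposure of THP-1 cells; compounds (final up to 57.5 uM) added 1 h before LPS (250 ng/mL) and ATP (1.25 mM) stimulation; lower signal means less secretion.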
# LDHA inh: qHTS assay for inhibitors of human lactate dehydrogenase. 0.15% of 480,000 active. purified LDHA, NADH/diaphorase-resazurin fluorescence; hits give low values. AID 1347041, 2019. activity change, % (values are at about 110 or 230 µM). L-lactate dehydrogenase A chain (Homo sapiens), P00338; in the data active means activity change below about -30%; inconclusive means mostly about -25% to -30%;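 further: plate controls were DMSO wells for no effect and wells without enzyme for full effect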
#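 Resorufin fluorescence (ex540/em590), read at 0 and 20 min after diaphorase/resazurin addition, reports the NADH left after a 5 min room-temperature reaction of 2 nM human LDH5 with 0.06 mM NADH and 0.2 mM pyruvate.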
# DT40 TDP1 CPT: qHTS for Inhibitors of human tyrosyl-DNA phosphodiesterase 1 (TDP1): qHTS in cells in presence of CPT | chicken DT40 Tdp1-/-;hTDP1 cells + 20 nM CPT, ATP luminescence, 48 h | Potency, µM (doses to about 46.2 µM), without a hit: at the highest dose activity change, negative = growth inhibition, actives largely listed as inhibitors | 12% of 420,000 active | AID 686979, 2013; further: potency means the concentration at half of the fitted maximal effect; nearly all actives have a fitted effect of over 55% in size
#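 Chicken DT40 Tdp1-/- cells stably complemented with human TDP1 were seeded at 400 cells/well in medium containing 20 nM camptothecin, exposed to pin-transferred compounds, and grown at 37 °C for at least 48 hr. Viability was read as ATP luminescence.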
# The depositor's hits bear a star; ? = inconclusive; · = no result shown; [ ] = dose if it differs, or a comment. Unless noted, the call rests on the fitted dose curve; in most records, active means well fitted curve in the direction sought with a large enough effect; inconclusive means small, poorly fitted or top-dose-only effect, or another doubt; inactive means no such curve, though single readings can be large; an effect the other way counts as inactive or inconclusive. Unless noted, on the % scale 0 is the no-effect control and ±100 the full control effect.
SMILES,Gal4-VP16 FLuc,RORg inh,DT40 TDP1 no CPT,IL1B secr inh,LDHA inh,DT40 TDP1 CPT
Cc1ccccc1NC(=S)NCc1ccc2c(c1)OCO2,10µM*,2.5µM*,-25%,-4,-4,-16%
COC(=O)c1ccc2nc(NC(=O)C(C)C)sc2c1,-27%,?,?,-15,0,-24%
COCCN1CCN(Cc2ccc(C#N)cc2)CC1,·,·,·,·,1,·
Cc1c(N/C(=N/S(=O)(=O)c2cc([N+](=O)[O-])ccc2Cl)c2ccccc2)c(=O)n(-c2ccccc2)n1C,26%,2%,3%,0,-4,12%
Cc1nc([N+](=O)[O-])cn1CC(=O)c1ccc(Cl)cc1,-7%,-3%,23%,19,-7,-18%
c1ccc(C2=NNC(c3ccccn3)=NN2)nc1,?,?,9.2µM*,?,5,9.2µM*
Cc1ccc(Cc2c(C)nc3nc(SCC(=O)NCCCN4CCCC4)nn3c2C)cc1,-6%,1%,-18%,-13,-10,6%
O=C(Nc1ccccc1)C(=O)N1CCN(C(=O)c2cc3ccccc3[nH]2)CC1,·,·,·,·,3,·
CC(=O)Nc1ccc(CNC(=O)c2cc(=O)[nH]c3ccccc23)cc1,·,·,·,·,7,·
O=C(C1COc2ccccc2O1)N1CCN(Cc2ccc3c(c2)OCO3)CC1 (configuration not stated),-9%,31%,?,?,-1,?
Cc1ccc(S(=O)(=O)N2C[C@H]3N(C(=O)OC(C)C)N(C(=O)OC(C)C)C[C@H](OC(=O)NCc4ccco4)[C@@]3(O)C2)cc1,·,·,23µM*,-2,0,?
COC(=O)Cn1c(=O)c2c(nc(-n3nc(C)cc3C)n2CC(C)C)n(C)c1=O,·,·,·,·,8,·
CCCC1=NN(C(=O)Cc2ccc([N+](=O)[O-])cc2)C(O)(C(F)(F)F)C1 (configuration not stated),?,20µM*,?,0,-3,2%
COc1ccc(Sc2nc(-c3ccccn3)ncc2OC)cc1,8.9µM*,2.2µM*,3.3µM*,25,-2,2.9µM*
CCCn1c(C2CC(=O)N(c3cc(OC)ccc3OC)C2)nc2ccccc21 (configuration not stated),-2%,22%,?,-6,6,21µM*
Cc1ccc(S(=O)(=O)N(C)C(C)c2cc3ccccc3o2)c(C)c1 (configuration not stated),·,·,·,·,0,·
Cc1cc(C)c2oc(C(=O)Nc3nnc(SCc4ccc(F)cc4)s3)cc(=O)c2c1,·,·,·,·,8,·
CN1CCN(C(=O)CCN2C(=O)/C(=C\c3ccc(F)cc3)SC2=S)CC1,·,·,15µM*,-99*,1,18µM*
NC(=O)c1ccsc1NC(=O)COC(=O)Cc1ccccc1[N+](=O)[O-],·,·,21µM*,39,-2,23µM*
CCN(CC)S(=O)(=O)c1ccc(N2CCc3cc(OC)c(OC)cc3C2)nc1,-16%,39%,?,-91*,7,18µM*
O=C(OCCOc1ccc(Cl)cc1)c1cc(S(=O)(=O)N2CCCCC2)ccc1N1CCOCC1,·,·,?,12,-10,13µM*
Cc1ccc2c(c1)c1c(n2CC(O)Cn2ccnc2C)C(=O)CCC1 (configuration not stated),-4%,?,?,-8,0,?
O=C1ON=C(c2ccccc2)/C1=C/c1ccc(-c2ccccc2[N+](=O)[O-])o1,10µM*,?,15µM*,-110*,-4,12µM*
C/C(=N\NC(=S)NC1CCCCC1)c1ccccc1,?,?,29µM*,19,-2,?
CC(C)CC(=O)Nc1nc2ccc(S(=O)(=O)N3CCOCC3)cc2s1,5%,10%,21µM*,13,-1,13µM*
SMILES,Gal4-VP16 FLuc,RORg inh,DT40 TDP1 no CPT,IL1B secr inh,LDHA inh,DT40 TDP1 CPT
CCCCCCOc1ccc(C(=O)COC(=O)c2ccc(Br)cc2)cc1,·,·,·,·,-7,·
CCCCCn1nc(C(=O)OCC(=O)NCC(F)(F)F)c2ccccc2c1=O,·,·,·,·,3,·
Cc1cc(C)n(-c2nnc(SCC(=O)Nc3ccccc3C)n2N)n1,·,·,·,·,0,·
O=C(NCCN1CCC(n2c(=O)[nH]c3ccccc32)CC1)c1cccc2c1-c1ccccc1C2=O,·,·,21µM*,-95*,-8,?
CCOC(=O)c1cc(C#N)c(SC)nc1-c1ccccc1,1%,0%,?,-9,-2,?
CC(C)C(c1nnnn1C(C)(C)C)N1CCC(Cc2ccccc2)CC1 (configuration not stated),22µM*,?,?,-76*,4,?
Cc1ccc(S(=O)(=O)N2CCN(C(=O)COC(=O)c3cccc4ccccc34)CC2)c(C)c1,·,·,·,·,-3,·
O=C(Nc1ccc(Oc2cccnc2)cc1)c1ccc([N+](=O)[O-])cc1,-1%,2%,?,?,-6,-26%
CC(C)(C)N1CSC(=S)N(Cc2ccccc2)C1,5%,-34%,4.6µM*,6,-1,5.2µM*
COCCn1c(-c2ccccc2F)n[nH]c1=S,-1%,8%,0%,17,-3,3%
CCn1c(SCc2nnc(C)o2)nc2sc(C)c(C)c2c1=O,·,·,·,·,6,·
Cc1c(CCC(=O)Nc2cccc(F)c2)c(=O)oc2cc(O)ccc12,·,·,·,·,-9,·
Cc1ccccc1CN1C(=O)C(O)(CC(=O)c2ccccc2)c2cc(Cl)ccc21 (configuration not stated),·,·,?,·,-11,-102%
O=C(NC(=S)Nc1ccccc1N1CCCC1)c1cccs1,16µM*,4.5µM*,15µM*,29,1,16µM*
CN(Cc1ccco1)C(=O)NCc1ccc(F)cc1,·,·,·,·,-15,·
COc1cccc(C2CC(=O)Nc3c2c(=O)n(C)c(=O)n3C)c1OC (configuration not stated),-4%,3%,-9%,-26,-9,-2%
COCCN1CN=C(Nc2nc(C)c3ccccc3n2)NC1,·,·,·,·,1,·
CC(=O)c1ccc2c(c1)c(C#N)c1ccccc1[n+]2[O-],0%,-12%,18µM*,7,2,13µM*
Cc1ccc(C(=O)N(CC#N)C2CC2)s1,·,·,·,·,-12,·
